High-throughput results (PubChem BioAssay)
Rows were chosen to be rich in hits. Some 13% of all compounds tested hit in one or more screens of this group.
HCMV antiviral: inhibitors of human cytomegalovirus. AID 1259415. activity change, negative = inhibition, % at 57.5 µM. HFF cells, HCMV-luciferase reporter, 72 h; hits give low values. 4.5% of 410,000 active; in the data active = activity change below about -60%; inconclusive = no clear call, values can overlap the other calls; inactive = above about -39%
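Human foreskin fibroblasts infected with luciferase-reporter HCMV at MOI 1 PFU/cell, compounds at two doses. Luciferase measured 72 h post infection; normalized to buffer-only basal and Salinomycin (10uM) controls.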
HCV inhibitor: blocks hepatitis C virus. Potency, µM (top dose mostly 41.8 µM), hits mostly inhibitors. 3.4% of 340,000 active. Huh7.5.1 HCVcc-Cre infection, luciferase reporter, 44 h
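Cells (1,000/well) were plated 4 h before compound, then infected with HCVcc-Cre virus (~0.5 moi). After 44 h further culture, infection was read as luciferase luminescence following a 15 min substrate incubation at room temperature.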
Pf growth 96h: P. falciparum growth inhibition at 96 hour, primary screen for plastid delayed-death inhibitors; 6.9% of 320,000 active; P. falciparum luciferase reporter growth, 96 h; Potency, µM (top dose mostly 28.7 µM), actives largely listed as inhibitors; AID 504834
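P. falciparum expressing integrated firefly luciferase grown in erythrocytes (2% hematocrit, 0.05% parasitemia final) with compounds for 96 hours at 37 C, 5% CO2. Growth inhibition read as loss of luminescence after adding luciferase detection reagent.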
Pf growth 48h: P. falciparum growth inhibition at 48 hours (one generation). P. falciparum luciferase growth in erythrocytes, 48 h. Potency, µM (titrated, usually from 28.7 µM), most hits filed as inhibitors. 5.9% of 310,000 active. AID 504832
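A one-generation exposure of luciferase-tagged malaria parasites in RPMI 1640/Albumax erythrocyte culture, 37 C and 5% CO2. Inhibition is inferred from decreased luminescence after adding detection reagent.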
Hits are given with their value; [ ] = remark or other dose. Unless noted, calls come from the whole dose curve; as a rule, active = well fitted inhibition curve with a large enough effect; inconclusive = small, poorly fitted or top-dose-only effect, or another doubt; inactive = no such curve, though single readings can be large or run the other way.

Results for C=C[C@H](Cc1ccccc1)N(Cc1ccccc1)S(=O)(=O)N(Cc1ccccc1)[C@H](C=C)Cc1ccccc1 ?
HCMV antiviral: -86; HCV inhibitor: inactive[8.37 µM]

Results for CCn1nc(C)c(CNC(=O)C2CCC(=O)N(CCc3ccc(Cl)cc3)C2)c1C (stereo unspecified) ?
HCMV antiviral: inactive; HCV inhibitor: inactive; Pf growth 96h: 9.3µM; Pf growth 48h: inactive

How did COc1ccc(N2C(N)=C(C#N)C(c3ccsc3)C3=C2CCCC3=O)c(OC)c1 (stereo unspecified) do in these assays?
HCMV antiviral: inconclusive; HCV inhibitor: inactive; Pf growth 96h: 3.7µM; Pf growth 48h: inconclusive

What do the screens show for `Cc1cccc(-c2nc(SCC(=O)NCC3CCCO3)c3c(=O)n(C)c(=O)n(C)c3n2)c1` (stereo unspecified)?
HCMV antiviral: inactive

What do the screens show for `CC(NC(=S)Nc1ccccc1Cl)C(c1cccs1)N1CCCC1` (stereo unspecified)?
HCMV antiviral: inconclusive; HCV inhibitor: inactive; Pf growth 96h: 12µM; Pf growth 48h: inconclusive

What do the screens show for `CCC(NC(=O)CCl)c1ccc(C)cc1` (stereo unspecified)?
HCMV antiviral: -78; HCV inhibitor: inactive; Pf growth 96h: 1.3µM; Pf growth 48h: 5.9µM

How did Cc1ccc(C(=O)N(CCc2ccccc2)Cc2ccccc2)cc1S(=O)(=O)N1CCOCC1 do in these assays?
HCMV antiviral: inactive; HCV inhibitor: inconclusive

How did CCOc1ccc(NC(=O)c2sc3nc(N4CCOCC4)c4c(c3c2N)CCCC4)cc1 do in these assays?
HCMV antiviral: inactive; HCV inhibitor: inactive; Pf growth 96h: 13µM; Pf growth 48h: inconclusive

What do the screens show for `Cc1ccc(CCNC(=O)c2ccc(Nc3nc4ccccc4n4nnnc34)cc2)cc1`?
HCMV antiviral: inactive

What do the screens show for `Cc1nc2c(C(=O)NCc3ccco3)cnn2c(C)c1Cc1ccc(F)cc1Cl`?
HCMV antiviral: inactive; HCV inhibitor: 12.6µM; Pf growth 96h: inactive; Pf growth 48h: inconclusive

What do the screens show for `O=C(NC(=S)NCc1ccccc1)c1ccc2c(c1)OCO2`?
HCMV antiviral: inactive; HCV inhibitor: inactive; Pf growth 96h: inactive; Pf growth 48h: inactive

Results for Cc1cccn2c(=O)c(C(=O)NC3CC(C)CC(C)(C)C3)c(O)nc12 (stereo unspecified) ?
HCMV antiviral: inconclusive; HCV inhibitor: inconclusive; Pf growth 96h: inconclusive; Pf growth 48h: 3.7µM

What do the screens show for `O=C(NCC(=O)N(c1cccnc1)C(C(=O)NC1CCCC1)c1cccs1)c1cccs1` (stereo unspecified)?
HCMV antiviral: inconclusive; HCV inhibitor: inactive; Pf growth 96h: 12µM; Pf growth 48h: inactive

What do the screens show for `Cc1cc(F)ccc1NC(=O)CS(=O)(=O)c1cccc2nsnc12`?
HCMV antiviral: inactive

How did COC(=O)CN1C(=O)CSc2ccc(S(=O)(=O)Nc3cccc(C)c3C)cc21 do in these assays?
HCMV antiviral: inactive

How did O=C(CSc1nccn1-c1ccc(F)cc1)Nc1nc2ccccc2s1 do in these assays?
HCMV antiviral: inactive

What do the screens show for `O=C1OC(c2ccccc2)(c2ccccc2)c2ccccc21`?
HCMV antiviral: inactive; HCV inhibitor: inactive

Results for CCOC(CNC(=O)CN1C(=O)COc2ccc(S(=O)(=O)N3CCOCC3)cc21)OCC ?
HCMV antiviral: active; HCV inhibitor: inactive; Pf growth 96h: inactive; Pf growth 48h: inactive

Results for COc1ccc(C2C3C=CCC(c4cccc(-c5ccc(C)cc5)c4)C3C(=O)N2Cc2ccccc2)cc1Cl (stereo unspecified) ?
HCMV antiviral: inactive; HCV inhibitor: inactive; Pf growth 96h: inconclusive; Pf growth 48h: 12µM

What do the screens show for `CC(C)(C)c1cc(CN2CCOCC2)c(C(=O)O)o1`?
HCMV antiviral: inactive; HCV inhibitor: inactive; Pf growth 96h: 3.3µM; Pf growth 48h: inactive

Results for Cc1cccc(-c2noc(-c3ccc(NCC4CCCO4)c([N+](=O)[O-])c3)n2)c1 (stereo unspecified) ?
HCMV antiviral: inactive

What do the screens show for `CN(C(=O)c1ccc2c(c1)C(=O)N(CCC1=CCCCC1)C2=O)C1CCCCC1`?
HCMV antiviral: inactive; HCV inhibitor: inactive; Pf growth 96h: 10µM
